# Measurements reported in the supplement of paper PMC8728848.
# This excerpt belongs to a sample that is enriched for the strongest signals.
# How the values were obtained:
# Assay in all cases: glycan array binding signal (z-score within array); higher = stronger binding
# Conditions in all cases: glycan notation: IUPAC condensed, linker removed
# [1] = molecular target: Gal3S(b1-4)[Fuc(a1-3)]GlcNAc
# Method in brief: (§1)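 The Consortium for Functional Glycomics database supplied 3228 glycan arrays, of which those lacking an available protein sequence were dropped. The binding signal, a within-array Z-score, was averaged across arrays of the same protein sequence and across linkers. Negative scores can be read as non-binding.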
# GalNAc(b1-6)GalNAc = molecular target: GalNAc(b1-6)GalNAc
# Method in brief: as §1
# [2] = molecular target: GlcNAc(a1-4)Gal(b1-4)GalNAc
# Method in brief: as §1
# [3] = molecular target: GlcNAc(a1-4)Gal(b1-4)GlcNAc(b1-3)Gal(b1-4)GlcNAc
# Method in brief: as §1
# [4] = molecular target: GlcNAc(a1-4)Gal(b1-4)GlcNAc(b1-3)Gal(b1-4)GlcNAc(b1-3)Gal(b1-4)GlcNAc
# Method in brief: as §1
# [5] = molecular target: GlcNAc(a1-4)Gal(b1-4)GlcNAc(b1-3)Gal(b1-4)[Fuc(a1-3)]GlcNAc(b1-3)Gal(b1-4)[Fuc(a1-3)]GlcNAc
# Method in brief: as §1
# [6] = molecular target: GlcNAc(b1-2)[GlcNAc(b1-6)]Man(a1-6)[GlcNAc(b1-2)Man(a1-3)]Man(b1-4)GlcNAc(b1-4)GlcNAc
# Method in brief: as §1
# [7] = molecular target: GlcNAc(b1-3)Gal(b1-4)GlcNAc(b1-2)Man(a1-3)[GlcNAc(b1-3)Gal(b1-4)GlcNAc(b1-2)Man(a1-6)]Man(b1-4)GlcNAc(b1-4)[Fuc(a1-6)]GlcNAc
# Method in brief: as §1
# [8] = molecular target: GlcNAc(b1-3)Gal(b1-4)GlcNAc(b1-3)Gal(b1-4)GlcNAc(b1-2)Man(a1-3)[GlcNAc(b1-3)Gal(b1-4)GlcNAc(b1-3)Gal(b1-4)GlcNAc(b1-2)Man(a1-6)]Man(b1-4)GlcNAc(b1-4)[Fuc(a1-6)]GlcNAc
# Method in brief: as §1
# [9] = molecular target: GlcNAc(b1-3)Gal(b1-4)GlcNAc(b1-3)Gal(b1-4)GlcNAc(b1-3)Gal(b1-4)GlcNAc(b1-3)Gal(b1-4)GlcNAc(b1-2)Man(a1-3)[GlcNAc(b1-3)Gal(b1-4)GlcNAc(b1-3)Gal(b1-4)GlcNAc(b1-3)Gal(b1-4)GlcNAc(b1-3)Gal(b1-4)GlcNAc(b1-2)Man(a1-6)]Man(b1-4)GlcNAc(b1-4)[Fuc(a1-6)]GlcNAc
# Method in brief: as §1
# [10] = molecular target: GlcNAc(b1-3)Gal(b1-4)GlcNAc(b1-3)Gal(b1-4)GlcNAc(b1-3)GalNAc
# Method in brief: as §1
# GlcNAc(b1-4)GlcNAc = molecular target: GlcNAc(b1-4)GlcNAc
# Method in brief: as §1
# [11] = molecular target: Neu5Ac(a2-3)Gal(b1-3)GlcNAc(b1-2)Man
# Method in brief: as §1
# [12] = molecular target: Neu5Ac(a2-3)Gal(b1-3)GlcNAc(b1-6)GalNAc
# Method in brief: as §1
# [13] = molecular target: Neu5Ac(a2-3)Gal(b1-4)GlcNAc(b1-3)GalNAc
# Method in brief: as §1
# [14] = molecular target: Neu5Ac(a2-3)Gal(b1-4)GlcNAc(b1-6)GalNAc
# Method in brief: as §1
# [15] = molecular target: Neu5Ac(a2-3)Gal(b1-4)[Fuc(a1-3)]GlcNAc(b1-3)GalNAc
# Method in brief: as §1
# Neu5Ac(a2-3)GalNAc = molecular target: Neu5Ac(a2-3)GalNAc
# Method in brief: as §1
# [16] = molecular target: Neu5Ac(a2-6)Gal(b1-4)GlcNAc(b1-2)Man(a1-3)[Neu5Ac(a2-6)Gal(b1-4)GlcNAc(b1-2)Man(a1-6)]Man(b1-4)GlcNAc(b1-4)GlcNAc
# Method in brief: as §1
# [17] = molecular target: Neu5Ac(a2-6)Gal(b1-4)GlcNAc(b1-3)[Neu5Ac(a2-6)Gal(b1-4)GlcNAc(b1-6)]GalNAc
# Method in brief: as §1
# [18] = molecular target: Neu5Ac(a2-6)GalNAc(b1-4)GlcNAc6S
# Method in brief: as §1
# [19] = molecular target: Neu5Ac(a2-8)Neu5Ac(a2-8)Neu5Ac
# Method in brief: as §1
# Neu5Ac(b2-6)GalNAc = molecular target: Neu5Ac(b2-6)GalNAc
# Method in brief: as §1
# [20] = molecular target: Neu5Gc(a2-3)Gal(b1-4)GlcNAc
# Method in brief: as §1
binder,measurement,setting,value
ClecSol-Fc (Cryptosporidium parvum) (protein) CPEGWISNGEKTRCFKLVTFDRPRTFSHGFKACNDLGGTEVETRRRNGSKETNEYPVTLASVYKLSDEEAIRRTLVEQGDIHKTANGCFVGLRKYAFFRYPPGWYWIDSGSPVSVRDSEINWTSSYNASWLLRFKFPFEKCGFFDIGGLGRRPCWLIDSELSCAVCGTVAYDSGGLNPNKYSELIKQTDEIISKEPKLDLPGYNNLNCTDAWENNLSVGLCQNVSNILDSAWSSYQSSLNFPSINFNWKEDSTNEGGDQVYHNSYLDLPRYKQKKTFYWDQDPGTIPALSDEMKLIGLSAQPTYHPLDRSSSGSFESDSTESGRANEERNDTLEEMIYKQSSDSIEDILVPVTKPIFSDYSSIGRNSGVEEVYSSNVSTISSKGVVFPNTTTSSDNDFTKNNPANSSKHTSTSTTTNTTTTTTRTTTTTTTTTTTTTTTTTTTTETTTTKKSTTATKNTTTT,glycan array binding signal (z-score),[1],0.021
same,glycan array binding signal (z-score),GalNAc(b1-6)GalNAc,-0.238
same,glycan array binding signal (z-score),[2],18.7
same,glycan array binding signal (z-score),[3],2.11
same,glycan array binding signal (z-score),[4],1.61
same,glycan array binding signal (z-score),[5],0.617
same,glycan array binding signal (z-score),[6],-0.117
same,glycan array binding signal (z-score),[7],0.693
same,glycan array binding signal (z-score),[8],-0.079
same,glycan array binding signal (z-score),[9],0.18
same,glycan array binding signal (z-score),[10],0.074
same,glycan array binding signal (z-score),GlcNAc(b1-4)GlcNAc,5.31
same,glycan array binding signal (z-score),[11],-0.101
same,glycan array binding signal (z-score),[12],-0.123
same,glycan array binding signal (z-score),[13],-0.229
same,glycan array binding signal (z-score),[14],-0.11
same,glycan array binding signal (z-score),[15],-0.101
same,glycan array binding signal (z-score),Neu5Ac(a2-3)GalNAc,0.005
same,glycan array binding signal (z-score),[16],-0.172
same,glycan array binding signal (z-score),[17],-0.216
same,glycan array binding signal (z-score),[18],-0.03
same,glycan array binding signal (z-score),[19],0.518
same,glycan array binding signal (z-score),Neu5Ac(b2-6)GalNAc,-0.003
same,glycan array binding signal (z-score),[20],-0.119
